In PubChem BioAssay:
Structures can show the parent of a compound that is named as a salt. Where a SMILES comes first, the peptide text is derived from it. The star is where a group is joined. Tfa = O=C(C(F)(F)F)*

molecular target: 6-phosphogluconate dehydrogenase, decarboxylating (Homo sapiens) (UniProt P52209); assay: 6PGD enzyme inhibitors, primary screen, biochemical, human, recombinant enzyme, NADPH absorbance (AID 1159550); settings: recombinant 6PGD, NADPH absorbance 341 nm; at 10 µM; stronger effect = higher value
Sequence (P52209 whole entry, looked up): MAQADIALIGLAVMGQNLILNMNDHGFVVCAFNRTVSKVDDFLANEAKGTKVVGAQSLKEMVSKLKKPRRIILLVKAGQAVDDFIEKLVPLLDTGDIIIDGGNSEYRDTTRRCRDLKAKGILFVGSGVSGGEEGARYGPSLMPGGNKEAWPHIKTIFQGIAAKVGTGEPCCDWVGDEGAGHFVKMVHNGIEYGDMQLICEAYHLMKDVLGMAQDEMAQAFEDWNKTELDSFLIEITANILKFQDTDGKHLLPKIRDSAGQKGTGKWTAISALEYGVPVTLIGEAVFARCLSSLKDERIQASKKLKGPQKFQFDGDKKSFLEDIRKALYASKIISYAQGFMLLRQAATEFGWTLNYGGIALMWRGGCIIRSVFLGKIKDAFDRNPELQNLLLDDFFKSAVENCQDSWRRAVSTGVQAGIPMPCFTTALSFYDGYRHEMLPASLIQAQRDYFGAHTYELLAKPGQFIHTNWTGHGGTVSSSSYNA

inhibition, inactive:
CO[C@H]1/C=C/O[C@@]2(C)Oc3c(C)c(O)c4c(O)c(c(/C=N/N5CCN(C)CC5)c(O)c4c3C2=O)NC(=O)/C(C)=C/C=C/[C@H](C)[C@H](O)[C@@H](C)[C@@H](O)[C@@H](C)[C@H](OC(C)=O)[C@@H]1C 18.2%
CC(CCC(=O)O)C1CCC2C3CCC4CCCCC4(C)C3CCC12C (centres undefined) 14%
CNC(C)[C@@H]1CC[C@@H](N)[C@@H](OC2C(O)[C@@H](OC3OC[C@](C)(O)C(NC)[C@H]3O)[C@H](N)C[C@@H]2N)O1 (some centres undefined) 1.04%
Cc1cc(=O)c2c(O)c(C)c(O)cc2o1 15%
CCOC(=O)C1(O)Oc2cc(OC)cc(OC)c2C(=O)C1c1ccccc1 (centres undefined) -4.01%
COc1cc2c(cc1O)[C@@H](Cc1ccc(O)cc1)[N+](C)(C)CC2 16.9%
CC(=O)O[C@H](CC(=O)[O-])C[N+](C)(C)C -15.2%
CC(=O)OC1CC[C@@]2(C)C(CC[C@]3(C)C2CCC2C4CC(C)(C)CCC4(C(=O)O)CC[C@]23C)C1(C)C (some centres undefined) 5.8%
O=C(O)C=CC=Cc1ccccc1 8.52%
NC[C@@H]1OC(O[C@@H]2[C@@H](O)[C@H](O[C@H]3[C@@H](O)[C@H](N)C[C@H](N)[C@H]3O[C@H]3O[C@H](CN)[C@H](O)[C@H](O)[C@H]3N)O[C@@H]2CO)[C@H](N)[C@@H](O)[C@H]1O (some centres undefined) -6.73%
COc1ccc2c(c1)[C@@]1(C)CCC(=O)C[C@@H]1CC2 3.57%
C=C(C)C1Cc2c(ccc(C(=O)O)c2O)O1 (centres undefined) -0.806%
CCCCCCCCCCCCC(C(=O)O)C(C)C(=O)O (centres undefined) -10.3%
O[C@@H]1[C@@H](O)[C@@H]2OC[C@@H](O2)[C@H]1O -10.4%
C=CCCCCCCCCCCC/C=C/C(O)COC(C)=O (centres undefined) -11.7%
COC1=CC(=O)C(O)=C/C1=C/C=C/c1ccccc1 4.47%
CC(=O)OC1CCC2(C)C(CCC3C2CC(=O)C2(C)C3CC3OC4(CCC(C)CO4)C(C)C32)C1 (centres undefined) 5.72%
COc1cc(OC)c2oc(-c3ccc(OC)c(OC)c3)c(O)c(=O)c2c1 -1.17%
Nc1nc2ncc(C(=O)O)nc2c(=O)[nH]1 13.3%
COC(=O)C[C@H]1C(C)(C)C(=O)[C@@H]2CC3=C4CC(OC)O[C@@H](c5ccoc5)[C@]4(C)CCC3[C@@]1(C)C2=O (some centres undefined) -2.67%
N[C@@H](COCc1ccccc1)C(=O)O 3.6%
CC1(C)CC2C1CC[C@]1(CBr)CCC3C(CC(=O)O)C(=O)O[C@@]32C1 (some centres undefined) 14.7%
CCC(C)C(N)C1=NC(C(=O)NC(CC(C)C)C(=O)NC(CCC(=O)O)C(=O)NC(C(=O)NC2CCCCNC(=O)C(CC(N)=O)NC(=O)C(CC(=O)O)NC(=O)C(Cc3cnc[nH]3)NC(=O)C(Cc3ccccc3)NC(=O)C(C(C)CC)NC(=O)C(CCCN)NC2=O)C(C)CC)CS1 (centres undefined) -5.55%
COC(=O)[C@]1(C)CC[C@]2(C)CC[C@]3(C)C4=CCc5c(cc(OC(C)=O)c(OC(C)=O)c5C)[C@]4(C)CC[C@@]3(C)[C@@H]2C1 10.1%
CCC[C@H]1CC2=C(C[C@@H](CC)CC3=C1C(=O)OC3=O)C(=O)OC2=O -4.81%
Nc1nc2[nH]c(=O)c(=O)[nH]c2c(=O)[nH]1 13.8%
CC(=O)OC(C)(CCC=C(C)C)C1CC=C(C)CC1 (centres undefined) 0.603%
CC(C)[C@H](NC(=O)[C@H](Cc1ccc(O)cc1)NC(=O)[C@@H](NC(=O)C(F)(F)F)C(C)C)C(=O)O (Tfa-Val-Tyr-Val-OH) -6.07%
CC(=O)c1cc2c(cc1O)OC(C)(C)C=C2 16.8%
COc1ccc(-c2coc3cc(O)c(OC)cc3c2=O)cc1 10.5%
CC1=C2C(=COC(C)C2C)C(=O)C(C(=O)O)=C1O (centres undefined) 10.6%
CC(C)=CCC[C@](C)(O)C1CC=C(C)CC1 (some centres undefined) 1.33%
COc1cc(O)c(C(=O)/C=C/c2ccccc2)c(OC)c1 -2.81%
Cc1ccc(C(C)C)c(O)c1C(=O)O 7.11%
CC(C)CCCC(C)C1CCC2C3CC(=O)[C@H]4CC(O)CCC4(C)C3CCC12C (some centres undefined) -4.09%
CC(C)C(N)C(=O)NC(Cc1c[nH]c2ccccc12)C(=O)O (centres undefined) 4.18%
COc1cc(O)c2c(=O)c(-c3ccccc3)coc2c1 -1.53%
CC[C@@H](CC[C@@H](C)[C@H]1CC[C@H]2[C@@H]3CC=C4C[C@@H](O)CC[C@]4(C)[C@H]3CC[C@]12C)C(C)C 10.4%
CC1(C)CCC2(C(=O)O)CCC3(C)C(=CCC4C5(C)CCC(O)C(C)(C)C5CCC43C)C2C1 (centres undefined) 0.817%
